# Source: PubChem
# A selection: hits, their analogues and other compounds. The true share with any hit is near 4.6%.
# CF NFkB inh = inhibitors of PAF-induced NF-kB signaling, primary screen, cell-based, GFP fluorescence, uHTS. inhibition, % at 5 µM. actives 0.86% (n = 360,000). KKLEB NF-kB-GFP reporter, GFP fluorescence overnight;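 active = at least 50% inhibition at 5 µM, scaled per plate between neutral and stimulator controls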;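 note: PAF is a Pseudomonas aeruginosa culture filtrate used as stimulus; plate controls were PAF-stimulated DMSO wells for no effect and unstimulated DMSO wells for full effect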
# Mdm2 MdmX PPI = inhibitors of human Mdm2-MdmX association, primary screen, cell-based, luminescence, split luciferase, SaOS-2, uHTS; Protein Mdm4 (Homo sapiens) + E3 ubiquitin-protein ligase Mdm2 (Homo sapiens), …; SaOS-2 split-luciferase Mdm2/MdmX complementation; inhibition, % at 8 µM; actives 3% (n = 330,000);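 active = inhibition of at least 50% at 8 µM in the primary screen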
# Target sequence (O15151 whole entry, looked up): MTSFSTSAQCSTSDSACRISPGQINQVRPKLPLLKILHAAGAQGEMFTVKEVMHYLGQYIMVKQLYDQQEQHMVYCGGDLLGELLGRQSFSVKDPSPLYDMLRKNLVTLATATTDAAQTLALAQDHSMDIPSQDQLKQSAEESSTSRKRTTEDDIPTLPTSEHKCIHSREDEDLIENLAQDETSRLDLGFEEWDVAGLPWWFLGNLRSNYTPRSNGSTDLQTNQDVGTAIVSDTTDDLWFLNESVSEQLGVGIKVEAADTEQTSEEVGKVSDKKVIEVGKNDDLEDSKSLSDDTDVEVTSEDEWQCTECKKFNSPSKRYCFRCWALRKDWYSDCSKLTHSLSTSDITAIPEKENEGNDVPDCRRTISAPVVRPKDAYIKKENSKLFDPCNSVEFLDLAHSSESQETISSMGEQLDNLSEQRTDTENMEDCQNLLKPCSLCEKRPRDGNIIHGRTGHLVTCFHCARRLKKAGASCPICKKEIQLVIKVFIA
# Target sequence (Q00987 whole entry, looked up): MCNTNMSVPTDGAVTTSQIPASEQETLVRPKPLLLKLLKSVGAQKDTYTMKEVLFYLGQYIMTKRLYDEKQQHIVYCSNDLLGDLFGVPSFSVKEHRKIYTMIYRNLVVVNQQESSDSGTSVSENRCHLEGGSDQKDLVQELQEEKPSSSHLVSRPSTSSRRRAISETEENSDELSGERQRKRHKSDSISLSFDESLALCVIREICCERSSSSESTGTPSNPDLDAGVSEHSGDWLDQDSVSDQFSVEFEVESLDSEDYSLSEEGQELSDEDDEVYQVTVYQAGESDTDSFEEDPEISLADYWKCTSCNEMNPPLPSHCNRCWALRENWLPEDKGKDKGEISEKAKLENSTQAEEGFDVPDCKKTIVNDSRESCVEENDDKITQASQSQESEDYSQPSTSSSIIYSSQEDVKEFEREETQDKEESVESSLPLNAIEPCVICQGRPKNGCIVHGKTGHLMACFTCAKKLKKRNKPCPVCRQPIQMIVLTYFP
# ABHD5 PLIN5 PPI = ABHD5-PLIN5 interaction inhibitors, primary screen, cell lysate, split luciferase complementation, luminescence; inhibition, % at 4 µM; AID 602281, 2012; actives 0.78% (n = 360,000); Split G. princeps luciferase complementation, 4 h; Perilipin-5 (Homo sapiens) + 1-acylglycerol-3-phosphate O-acyltransferase ABHD5 (Homo …;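 active = inhibition above the mean inhibition across every tested compound plus 3 SD, cut at about 22% in these data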;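 note: 0% = DMSO only wells and the 100% control is not disclosed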
# Peg3 prom inh = Peg3 promoter-driven luciferase inhibitors, primary screen, cell-based, HeLa, luciferase luminescence. HeLa PEG-Prom luciferase reporter, overnight. inhibition, % at 20 µM. actives 1.7% (n = 360,000). AID 588405, 2011;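 active = inhibition of at least 50% at 20 µM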
# HIF-2a inh = HIF-2a reporter inhibitors, primary screen, luminescence, 786-0 RCC cells. actives 0.72% (n = 360,000). inhibition, % at 18.8 µM. 786-0 RCC cells HIF-2a reporter, luciferase luminescence, overnight;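 active = inhibition of the luminescence signal of 40% or more relative to plate controls, in a single-dose primary screen at 18.75 µM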
# KKLEB cytotox = cytotoxicity in KKLEB CF airway cells, primary screen, cytotoxicity control for CF NF-kB inhibitor project, cell-based, uHTS, fluorescence assay plates. KKLEB CF airway cells viability, ATPlite luminescence, overnight; active compounds read low; cells stimulated with P. aeruginosa culture filtrate. activity change (cytotoxicity), % at 5 µM. actives 0.36% (n = 360,000). AID 602141, 2011;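 active = corrected activity change at or below -50% at 5 µM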
# Mdm2-MdmX conf = Mdm2-MdmX complex disruptors, retested hits, confirmation, luminescence, single concentration; shares compounds with Mdm2 MdmX PPI; Mdm2-MdmX binding, luminescent assay; inhibition, % at 8 µM; actives 55% (n = 10,000); in the data active = inhibition above about 40%
# FLuc counter = full-length luciferase signal inhibition, confirmation, counter-screen for Mdm2/MdmX interaction inhibitor project, cell-based, single concentration, SaOS-2; shares compounds with Mdm2 MdmX PPI; SaOS-2 full-length luciferase counterscreen, luminescence; inhibition, % at 8 µM; actives 77% (n = 6,200); AID 504607, 2011;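 active = mean inhibition at 8 µM reaching about 37%, which flags the compound as non-specific, limit read from the data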;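 note: p53-null SaOS-2 cells with luciferase driven by a doxycycline-inducible promoter; compound on cells about two nights before reading with doxycycline added after day one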
# An asterisk follows results filed as active; x = no result given.
SMILES,CF NFkB inh,Mdm2 MdmX PPI,ABHD5 PLIN5 PPI,Peg3 prom inh,HIF-2a inh,KKLEB cytotox,Mdm2-MdmX conf,FLuc counter
CN(C)C(=O)c1ccc(Cc2cn(C)c3ccccc23)nc1,5,x,10,-22,-2,-10,x,x
COc1ccc(O)c(C(=O)c2coc(=N)c(C(=O)Nc3ccc(SC(F)F)cc3)c2)c1,5,-2,0,28,-8,-2,x,x
CCN(CC)c1nc(C#N)cc(-c2ccc(OC)cc2)n1,17,54*,-17,24,9,-25,65*,47*
CCCCNc1c(-c2ccc(OC)c(SC3CCCCC3)c2)nc2cc(C)ccn12,28,64*,-2,56*,-17,-4,21,x
O=C(Nc1cc(=O)[nH]c(=O)[nH]1)c1cc(Cl)ccc1Cl,3,64*,4,12,18,-3,56*,58*
COc1ccc(NC(=O)C2Cc3c(-c4cccc(NC(C)=O)c4)ccnc3O2)cc1 (configuration not stated),10,x,2,4,12,-17,x,x
Cc1ccc(NC(=O)c2ccc(Cl)c(S(=O)(=O)N3CCCCCC3)c2)nc1,3,13,1,-30,-46,7,x,x
Cc1cnc(C)c(Nc2nc(C(N)Cc3ccccc3)cs2)n1 (configuration not stated),-25,x,-4,-4,1,4,x,x
CCOc1ccc(-c2nnn(CC(=O)Nc3cc(OC)ccc3OC)n2)cc1OCC,-3,0,-1,4,-4,-5,x,x
COc1ccc(C(=O)CC(Nc2ccc([N+](=O)[O-])cc2)c2ccc(Cl)cc2)cc1 (configuration not stated),4,53*,8,25,-39,-16,15,x
Cc1ccc(C(=O)Nc2cccc(C(F)(F)F)c2)cc1Nc1cncnc1,29,-3,-3,18,9,-3,x,x
O=C(NNc1nc(-c2ccccc2)cs1)c1ccc(F)cc1,8,54*,-4,1,-5,-4,26,x
COc1cc2c(cc1NC(=O)CSc1nnnn1-c1ccccc1)oc1ccccc12,24,71*,-4,25,7,-23,33,x
CCOC(=O)c1cc2c(s1)-c1c(C)cccc1OC2,8,-39,-3,-220,-220,-4,x,x
CN(C)c1nc(NCc2ccccc2)nc(N/N=C/c2ccc(Br)cc2)n1,3,90*,4,8,17,3,33,x
CCOC(=O)c1ccc(NC(=O)CSc2nc(N3CCOCC3)nc(N3CCOCC3)n2)cc1,21,74*,-6,23,14,-25,25,x
Cc1cccc(NS(=O)(=O)c2ccc(C)c(C(=O)N(C)C3CCN(C)CC3)c2)c1,0,-6,3,8,7,-13,x,x
COC(=O)[C@H](Cc1ccccc1)NC(=O)NCCc1ccccc1F,-1,-13,5,-3,6,1,x,x
CCOC(=O)N1CCN(Cc2nc3cc(NC(=O)c4cccs4)ccc3n2CC)CC1,10,22,0,-14,-66,-7,x,x
O=C(c1cccs1)c1no[n+]([O-])c1C(=O)c1cccs1,93*,95*,-2,93*,63*,-94*,-1,x
COc1cc(OC)c(C(=O)O/N=C(\N)c2cccc(C)c2)cc1OC,-11,79*,4,-74,-112,5,47*,100*
Cc1nc(C(F)(F)F)ccc1C(=O)N1CCC(C)(C(=O)NS(=O)(=O)C2CC2)C1 (configuration not stated),-18,x,-5,-4,9,-5,x,x
C[C@]12CC[C@H](O)CC1=CCC1C2CC[C@@]2(C)C1CC[C@@H]2NC(=O)[C@@H](N)Cc1ccccc1 (some centres not stated),-18,68*,4,38,9,9,23,x
O=C(C(=O)N1CCC(Cc2ccccc2)CC1)c1ccccc1Br,x,x,-8,x,1,x,x,x
O=c1c2ccccc2nc(N/N=C/c2c(O)ccc3ccccc23)n1O,25,71*,4,-61,-193,-18,68*,36
SMILES,CF NFkB inh,Mdm2 MdmX PPI,ABHD5 PLIN5 PPI,Peg3 prom inh,HIF-2a inh,KKLEB cytotox,Mdm2-MdmX conf,FLuc counter
Nc1ccc(/C=C/C(=O)c2cccs2)cc1,-9,-11,13,-274,-230,-3,x,x
C[C@@H]1CN([C@@H](C)CO)C(=O)CCCn2cc(nn2)CO[C@H]1CN(C)S(=O)(=O)c1ccc2c(c1)OCCCO2,32,x,-1,6,-7,2,x,x
NC(=O)c1ccc(Cn2c(C(=O)c3cc(Cl)c(N)c(Cl)c3)c3ccccc3[n+]2[O-])cc1,11,53*,-9,-38,-105,-21,52*,65*
CCN(CC)S(=O)(=O)c1cccc(-n2c(O)c(C=Nc3ccccc3C(=O)O)c3ccccc3c2=O)c1,91*,67*,-3,24,3,34,68*,37*
CC[C@@H](C)[C@@H]1CN([C@@H](CN2CCC[C@H]2CN2C(N)=NC[C@H]2C(C)C)C(C)C)C(=N)N1CCCC1CCCC1,3,-3,16,-6,0,-7,x,x
CCN(CC)S(=O)(=O)c1ccc(-c2nnc(SCC(=O)N3CCOCC3)o2)cc1,10,-16,4,2,1,-2,x,x
CN(c1ccccc1)S(=O)(=O)c1ccc(C(=O)Nc2cccc(S(=O)(=O)N3CCOCC3)c2)cc1,5,x,-12,21,4,-6,x,x
